Among the data in ChEMBL document CHEMBL4513149, “CO-ADD screening of MMV (CH) - MMV compounds” (2021) are Inhibition values, retold here.

Measured potencies and affinities stand elsewhere.

By Inhibition is commonly meant the change of the read-out against control, counted positive when it falls.

One test relates to Klebsiella pneumoniae. As to conditions: Concentration 20 uM; ASSAY_TEST Inhibition of Bacterial Growth; detection method Absorption (OD600); MEDIA CAMHB; plate type 384well; NBS; CORNING #3640; time 18 hr.
On to `CCc1ccc([C@@H]2C[C@H](C(F)(F)F)n3ncc(C(=O)NCc4ccc(OC)cc4)c3N2)cc1`, for which the Inhibition turned out to be 2.88%.

On to `COc1cc(NC(=O)Cc2nn(C)c(=O)c3ccccc23)ccc1Cl`, for which the Inhibition stood at 12.64%.

As to `COc1ccc(Oc2ccc([C@@H](C)N(C)c3ncc4c(N)nc(N)nc4n3)cc2)cc1`, the Inhibition is given as 18.87%.

On to `CCOc1ccc(-c2nc(NC(=O)CS(=O)(=O)c3ccccc3)sc2C)cc1`, for which the Inhibition was determined as 8.83%.

`CC(C)(C(=O)Nc1ccc(F)cc1)n1cc(-c2ccccc2F)cn1`: the Inhibition amounted to 12.71%.

As for `CCC(Sc1nc2ccccc2o1)C(=O)Nc1nnc(C)s1` (configuration not stated), the Inhibition is listed as -2.47%.

`CCC(C)NC(=O)c1ccc(NC(=O)C2(c3ccccc3)CCCC2)cc1` (configuration not stated): the Inhibition came out at 1.96%.

For the compound `CCCNC(=O)N1CCC2(CC1)CC(=O)c1cc(C)ccc1O2`, the Inhibition worked out at 17.38%.

For the compound `CCc1ccc(S(=O)(=O)Nc2cc(CN3CCN(CCC(C)C)CC3)ccc2C)cc1`, the Inhibition turned out to be 18.36%.

For `Cc1cccc(NC(=O)c2cc(S(=O)(=O)N(C)c3ccc(F)cc3)ccc2Cl)n1`, the Inhibition is 14.02%.

Regarding `Cc1nn(C(=O)Nc2cccc(C(F)(F)F)c2)c(C)c1Sc1ncccn1`, the Inhibition is reported as 9.64%.

As for `COc1ccc(C2=NN(C3CCCCCC3)C(=O)[C@@H]3CC=CC[C@H]23)cc1OCCCCOc1ccc(-c2nnn[nH]2)cc1`, the Inhibition worked out at 8.89%.

As for `CCCCN(CCCC)c1c(C#N)cc(S(=O)(=O)Nc2ccccc2)cc1C#N`, the Inhibition worked out at 5.16%.

For the compound `O=C(NCCc1c[nH]c2ccccc12)c1cc2ccccc2oc1=O`, the Inhibition was found to be 9.33%.

As for `CC(=O)Nc1ccc(NC(=O)c2cc(-c3cc(Cl)ccc3O)n[nH]2)cc1`, the Inhibition is -16.31%.

Turning to `C[C@H](C(N)=O)N1CCCC[C@H]1c1ccc(OCc2cccc(F)c2)cc1`, the Inhibition is 11.66%.

As for `Cc1ccc(NC(=O)c2nc[nH]c2C(=O)Nc2nc3ccccc3[nH]2)c(C)c1`, the Inhibition was found to be 13.9%.

In the case of `Cl.Cl.Cl.NS(=O)(=O)c1cncc(-c2ccc3nccc(-c4cn[nH]c4)c3n2)c1`, the Inhibition was -1.63%.

Consider `O=C(Nc1nc(-c2ccccn2)cs1)c1cncn1-c1ccccc1`, for which the Inhibition was 11.31%.

Consider `COc1ccc2nc(C)cc(OCC(=O)Nc3ccccc3OC)c2c1`, for which the Inhibition was determined as 17.25%.

`COC(=O)c1ccc(F)cc1NS(=O)(=O)c1cccc(-c2cnn(Cc3ccccc3)c2)c1`: the Inhibition is reported as 14.02%.

Consider `O=C1COCc2ccc(Br)cc2N1Cc1ccc(C(F)(F)F)cc1`, for which the Inhibition is 17.24%.

Regarding `CN1CCN(S(=O)(=O)c2ccc(-c3ccc4c(Nc5ncc(Cl)cn5)ccnc4c3)cc2)CC1`, the Inhibition is 7.93%.

In the case of `Cl.O=C(Nc1ccc(N2CCNCC2)nc1)c1oc(-c2ccccc2)nc1C(F)(F)F`, the Inhibition is given as 2.54%.

In the case of `Cc1ccc(-c2cc(C(=O)Nc3cccnc3)c3cc(Br)ccc3n2)cc1`, the Inhibition was 15.62%.

Turning to `Cc1ccc(NC(=O)c2cc(S(=O)(=O)NC(C)(C)C)ccc2C)nc1`, the Inhibition worked out at 13.76%.

Turning to `O=C(C1CCN(c2nnnn2-c2ccccc2)CC1)N1CCc2ccccc2C1`, the Inhibition stood at 12.73%.

As for `O=C(NCc1ccco1)N1CCN(Cc2ccc(Cl)s2)CC1`, the Inhibition is 5.01%.

Turning to `O=C(Cn1ccnc1[N+](=O)[O-])NCc1ccccc1` [BENZNIDAZOLE], the Inhibition is listed as 18.48%.

For the compound `Cc1ccc2[nH]c3c(NCCN(C)C)ncnc3c2c1`, the Inhibition is 16.4%.

On to `COc1ccccc1CNC(=O)c1cc(C2CC2)nc2c1cnn2C(C)C`, for which the Inhibition stood at 8.65%.

Turning to `Cc1cc(Nc2ccc(C(F)(F)F)cc2)n2ccnc2n1`, the Inhibition worked out at 6.21%.

For `CCNC(=O)C(C)Nc1nc(-c2cccnc2)nc2sc(C)c(C)c12` (configuration not stated), the Inhibition is on record as -9.71%.

For the compound `CC1CCCN(C(=O)C(C)Nc2cc(Cl)ccc2N2CCOCC2)C1` (configuration not stated), the Inhibition worked out at 10.27%.

Consider `COc1ccccc1C(C)NCC(=O)Nc1cc(C(F)(F)F)ccc1Cl` (configuration not stated), for which the Inhibition was determined as 14.48%.

With `FC(F)(F)c1cccc(-c2nc3c(NCc4ccncc4)nccc3[nH]2)c1`, the Inhibition was determined as 6.33%.

The subject of a further test is Candida albicans. To be noted: 20 µM.
On to `CCc1ccc([C@@H]2C[C@H](C(F)(F)F)n3ncc(C(=O)NCc4ccc(OC)cc4)c3N2)cc1`, for which the Inhibition worked out at 5.42%.

Consider `COc1cc(NC(=O)Cc2nn(C)c(=O)c3ccccc23)ccc1Cl`, for which the Inhibition is 6.72%.

For the compound `COc1ccc(Oc2ccc([C@@H](C)N(C)c3ncc4c(N)nc(N)nc4n3)cc2)cc1`, the Inhibition amounted to 5.99%.

As to `CCOc1ccc(-c2nc(NC(=O)CS(=O)(=O)c3ccccc3)sc2C)cc1`, the Inhibition was 3.16%.

As to `CC(C)(C(=O)Nc1ccc(F)cc1)n1cc(-c2ccccc2F)cn1`, the Inhibition was found to be 7.41%.

With `CCC(Sc1nc2ccccc2o1)C(=O)Nc1nnc(C)s1` (configuration not stated), the Inhibition stood at 4.83%.

On to `CCC(C)NC(=O)c1ccc(NC(=O)C2(c3ccccc3)CCCC2)cc1` (configuration not stated), for which the Inhibition was determined as 3.52%.

Take `CCCNC(=O)N1CCC2(CC1)CC(=O)c1cc(C)ccc1O2`: the Inhibition worked out at 2.86%.

For the compound `CCc1ccc(S(=O)(=O)Nc2cc(CN3CCN(CCC(C)C)CC3)ccc2C)cc1`, the Inhibition was 4.16%.

With `Cc1cccc(NC(=O)c2cc(S(=O)(=O)N(C)c3ccc(F)cc3)ccc2Cl)n1`, the Inhibition was 9.46%.

As to `Cc1nn(C(=O)Nc2cccc(C(F)(F)F)c2)c(C)c1Sc1ncccn1`, the Inhibition came to 2.23%.

Turning to `COc1ccc(C2=NN(C3CCCCCC3)C(=O)[C@@H]3CC=CC[C@H]23)cc1OCCCCOc1ccc(-c2nnn[nH]2)cc1`, the Inhibition is 6.64%.

Turning to `CCCCN(CCCC)c1c(C#N)cc(S(=O)(=O)Nc2ccccc2)cc1C#N`, the Inhibition worked out at 3.66%.

As for `O=C(NCCc1c[nH]c2ccccc12)c1cc2ccccc2oc1=O`, the Inhibition stood at 4.19%.

As for `CC(=O)Nc1ccc(NC(=O)c2cc(-c3cc(Cl)ccc3O)n[nH]2)cc1`, the Inhibition came to 54.8%.

On to `C[C@H](C(N)=O)N1CCCC[C@H]1c1ccc(OCc2cccc(F)c2)cc1`, for which the Inhibition was determined as 2.64%.

As for `Cc1ccc(NC(=O)c2nc[nH]c2C(=O)Nc2nc3ccccc3[nH]2)c(C)c1`, the Inhibition was 23.3%.

For `Cl.Cl.Cl.NS(=O)(=O)c1cncc(-c2ccc3nccc(-c4cn[nH]c4)c3n2)c1`, the Inhibition amounted to 3.16%.

Turning to `O=C(Nc1nc(-c2ccccn2)cs1)c1cncn1-c1ccccc1`, the Inhibition came out at 1.74%.

`COc1ccc2nc(C)cc(OCC(=O)Nc3ccccc3OC)c2c1`: the Inhibition was found to be 0.63%.

Consider `COC(=O)c1ccc(F)cc1NS(=O)(=O)c1cccc(-c2cnn(Cc3ccccc3)c2)c1`, for which the Inhibition worked out at 6.83%.

In the case of `O=C1COCc2ccc(Br)cc2N1Cc1ccc(C(F)(F)F)cc1`, the Inhibition is 8.78%.

In the case of `CN1CCN(S(=O)(=O)c2ccc(-c3ccc4c(Nc5ncc(Cl)cn5)ccnc4c3)cc2)CC1`, the Inhibition is 4.17%.

In the case of `Cl.O=C(Nc1ccc(N2CCNCC2)nc1)c1oc(-c2ccccc2)nc1C(F)(F)F`, the Inhibition was found to be 2.72%.

With `Cc1ccc(-c2cc(C(=O)Nc3cccnc3)c3cc(Br)ccc3n2)cc1`, the Inhibition amounted to 4.34%.

On to `Cc1ccc(NC(=O)c2cc(S(=O)(=O)NC(C)(C)C)ccc2C)nc1`, for which the Inhibition was 1.54%.

Consider `O=C(C1CCN(c2nnnn2-c2ccccc2)CC1)N1CCc2ccccc2C1`, for which the Inhibition is 2.89%.

Regarding `O=C(NCc1ccco1)N1CCN(Cc2ccc(Cl)s2)CC1`, the Inhibition worked out at 2.08%.

Regarding `O=C(Cn1ccnc1[N+](=O)[O-])NCc1ccccc1` [BENZNIDAZOLE], the Inhibition was 2.82%.

For `Cc1ccc2[nH]c3c(NCCN(C)C)ncnc3c2c1`, the Inhibition was determined as 2.94%.

For the compound `COc1ccccc1CNC(=O)c1cc(C2CC2)nc2c1cnn2C(C)C`, the Inhibition worked out at 6.8%.

For the compound `Cc1cc(Nc2ccc(C(F)(F)F)cc2)n2ccnc2n1`, the Inhibition turned out to be 3.67%.

For `CCNC(=O)C(C)Nc1nc(-c2cccnc2)nc2sc(C)c(C)c12` (configuration not stated), the Inhibition was found to be 5.77%.

`CC1CCCN(C(=O)C(C)Nc2cc(Cl)ccc2N2CCOCC2)C1` (configuration not stated): the Inhibition is 5.64%.

For `COc1ccccc1C(C)NCC(=O)Nc1cc(C(F)(F)F)ccc1Cl` (configuration not stated), the Inhibition is 1.66%.

On to `FC(F)(F)c1cccc(-c2nc3c(NCc4ccncc4)nccc3[nH]2)c1`, for which the Inhibition came to 3.63%.
